# How the values were obtained:
# Format in all cases: functional
# [1] = target: Solute carrier family 2, facilitated glucose transporter member 1 (Homo sapiens) (UniProt P11166); experiment: ST_JUDE_LEISH: Cytotoxicity at 2uM final concentration against transgenic Leishmania Mexicana promastigotes LmGLUT1 that are glucose transport deficient and complemented with the human glucose transporter GLUT1. Activity is measured by DNA content using SYBR green in vitro
# [2] = target: Hexose transporter 1 (Plasmodium falciparum) (UniProt O97467); experiment: ST_JUDE_LEISH: Cytotoxicity at 2uM final concentration against transgenic Leishmania Mexicana promastigotes LmPfHT that are glucose transport deficient and complemented with the Plasmodium falciparum hexose transporter. Activity is measured by DNA content using SYBR green in vitro
# [3] = target: Glucose transporter (Leishmania mexicana) (UniProt O61059); experiment: ST_JUDE_LEISH: Cytotoxicity at 2uM final concentration against transgenic Leishmania Mexicana promastigotes LmGT2 that are glucose transport deficient and complemented with the L. Mexicana glucose transporter 2. Activity is measured by DNA content using SYBR green in vitro
# Sequence of Solute carrier family 2, facilitated glucose transporter member 1 (Homo sapiens) (P11166 whole entry): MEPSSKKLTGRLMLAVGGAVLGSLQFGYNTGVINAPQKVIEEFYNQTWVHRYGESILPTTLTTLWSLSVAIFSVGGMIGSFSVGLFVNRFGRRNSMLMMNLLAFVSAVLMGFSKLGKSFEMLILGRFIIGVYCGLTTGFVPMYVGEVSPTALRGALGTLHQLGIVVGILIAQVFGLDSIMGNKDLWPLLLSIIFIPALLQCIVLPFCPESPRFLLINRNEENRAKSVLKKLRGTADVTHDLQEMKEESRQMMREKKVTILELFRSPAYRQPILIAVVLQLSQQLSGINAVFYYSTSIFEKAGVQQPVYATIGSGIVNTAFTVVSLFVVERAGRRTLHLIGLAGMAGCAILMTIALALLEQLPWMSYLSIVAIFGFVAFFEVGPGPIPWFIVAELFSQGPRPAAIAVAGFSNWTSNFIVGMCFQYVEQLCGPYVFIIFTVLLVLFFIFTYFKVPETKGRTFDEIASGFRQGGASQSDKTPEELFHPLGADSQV
Structure (SMILES),inhibition [1] [%],inhibition [2] [%],inhibition [3] [%]
COc1ccc2[nH]ccc(=NN=Cc3ccncc3)c2c1,3.57,3.95,3.39
COc1ccc(NS(=O)(=O)c2cc(NC(=O)Cn3ccccc3=O)ccc2N2CCCCC2)cc1,2.57,3.46,-7.28
O=C(Nc1ccc([N+](=O)[O-])cc1)Nc1cc(OCC(F)(F)F)cc(OCC(F)(F)F)c1,4.64,5.79,4.56
CCc1nc2nc(C)cc(Nc3cc(C)cc(C)c3)n2n1,3.06,2.04,3.36
CN/C(=N\O)NCCN(C)C,3.01,4.18,3.91
COc1ccc(CNC2CCN(C)CC2)cc1-c1ccc(S(=O)(=O)NCCN2CCCC2)s1,-3.47,-0.23,-2.9
Cc1ccc2[nH]c(-c3cc(-c4ccc(OCc5ccccc5)cc4)cnc3N)nc2c1,1.75,2.05,-0.31
CCOC(=O)c1ccc(NC(=O)N[C@@H](Cc2ccccc2)C(=O)NC2CCN(Cc3ccc(O)cc3)C2)cc1 (some centres not stated),-1.09,1.43,-7.4
CCNc1c2ccc(Cl)cc2nc2ccc(OC)cc12,2.46,4.37,1.15
O=c1cc(NCCCNCc2ccc(Cl)c(Cl)c2)[nH]c2ccc(C(F)(F)F)cc12,2.13,1.67,2.08
N#CCSc1nnc(-c2ccccc2)c2ccccc12,2.6,9.44,-0.1
COc1ccc(CNCCCCCCNCc2ccc(OC)c3ccccc23)c2ccccc12,59.7,97.2,103
O=C(Nc1ccc(Cl)cc1)Nc1cccc(-c2cccc(-c3nc4cc(F)ccc4[nH]3)c2)c1,7,6.99,6.45
Cc1ccc(NC(=O)N2CCN(CCCCCNC(=O)/C=C/c3ccc(Cl)c(Cl)c3)CC2)cc1C,8.95,7.71,6.33
COc1cc(Cc2cnc(N)nc2N)cc(OCCNC(=O)OCc2ccccc2)c1OC,-1.11,-1.55,-1.22
C#CCCC(=O)Nc1cccc(-c2cccc(-c3nc4cc(C(F)(F)F)ccc4[nH]3)c2)c1,-2.22,1.99,1.42
O=C(/C=C/c1ccc(Cl)c(Cl)c1)NCCCCCCN1CCCN(C(=O)Nc2ccc(F)c(Cl)c2)CC1,3.61,2.44,2.6

Structure (SMILES),inhibition [1] [%],inhibition [2] [%],inhibition [3] [%]
O=S(=O)(NCCN1CCCC1)c1ccc(-c2cccc(CNC3Cc4ccccc4C3)c2)cc1,2.76,8.98,6.15
CCCCNc1ccc(C(=O)NC2CCN(C[C@H](O)c3ccnc4ccc(OC)cc34)CC2)cc1,9.46,11.8,3.39
CC(=NNC(S)=NC(c1ccccc1)c1ccccc1)c1ccccn1,61,58.8,32
COc1ccc(-n2nc(C)c3c2NC(=O)CC3c2ccccc2OCc2ccccc2F)cc1 (configuration not stated),11.7,11.4,9.27
CN1CCN(c2ccc(CNc3ccc4ncc(-c5ccc(OC(F)(F)F)cc5)n4n3)cc2)CC1,-2.29,-1.23,-1.25
Cc1cc(=NN=Cc2ccc(F)cc2)c2ccc(C(F)(F)F)cc2[nH]1,3,4.59,1.74
C=CC[C@H](NC(=O)c1ccc(NS(=O)(=O)c2ccc3nc(N)[nH]c(=O)c3c2)cc1)C(=O)OCCCC,0.58,0.62,1.67
COc1ccc2nccc([C@@H](O)CN3CCC(NCc4cc5cccc(OCc6ccccc6)c5[nH]4)CC3)c2c1,1.7,0.05,2.01
CC(C)(C)Nc1cc(C2CC2)nc(-c2ccccn2)n1,2.01,4.26,3.05
CC(C)(c1ccccc1)c1ccc(O)c(CN2CCOCC2)c1,-0.49,-1.3,-0.41
CN(Cc1ccccc1)C1CCCN(c2cc(NC(=O)c3cccs3)ccn2)C1 (configuration not stated),0.77,-0.06,0.5
CCOC(=O)c1cc(Cl)cc(Cl)c1OCCCON1C(=N)N=C(N)NC1(C)C,0.88,0.77,1.35
CCCCCN1C(=O)N(c2ccc(Cl)c(Cl)c2)C(N(O)C(=O)Nc2ccc(Cl)c(Cl)c2)C1(C)C (configuration not stated),4.79,4.73,2.87
Cc1cccc2nc(-c3ccc(-c4cccc(CN5CCCC(N)C5)c4)s3)[nH]c12 (configuration not stated),12.7,11.2,11.7
O=C(O[C@H]1CN[C@H](C#Cc2cc3ncnc(Nc4ccc5c(ccn5S(=O)(=O)c5cccs5)c4)c3s2)C1)N1CCOCC1,9.76,13.6,10.6
Cc1ccc(NC(=O)c2ccc(N3CCN(c4ccncc4)CC3)cn2)cc1F,109,95.4,102
Cc1ccc(Nc2nc(C)cc(NC3CCCC3)n2)cc1,29.3,19.7,10.8

# Reference: ChEMBL document CHEMBL3433997, “St. Jude Leishmania screening dataset” (2016)
